The source of these data is PubChem BioAssay.

One experiment has as its target Albumin (Bos taurus) (UniProt P02769). In words: compounds binding labelled BSA control protein – biochemical, small-molecule microarray, Alexa647 label, 635/667 nm fluorescence, artefact control for SMM control protein annotation, profiling panel (AID 1118).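 Note: score merges 667 nm emission intensity and signal-to-noise per printed compound spot.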 As to conditions: BSA-A647 binding, fluorescence 635 nm, higher = more signal.
Experiment [1] in a line: probe aXIP binding to arrayed compounds – biochemical, NeuroSMM set, 635/667 nm fluorescence, primary screen (AID 1119).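 Note: probe is the protein aXip251-270 applied at 1 µg/mL to compound-printed slides; binding of probe to printed compounds measured as 667 nm fluorescence plus signal to noise.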 As to conditions: small-molecule microarray, higher = more signal, called active from +8 up or from −8 down.
A short description of experiment [2]: probe aNOTCH3 binding on compound microarray – biochemical, small-molecule microarray, 635/667 nm fluorescence, primary screen (AID 1120).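 Note: probe is a biotin-tagged antibody raised against NOTCH3 rather than NOTCH3 protein; score merges spot fluorescence near 667 nm with spot signal to noise.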 As to conditions: higher = more signal.
A short description of experiment [3]: probe aNOTCH2 binding on compound microarray – biochemical, small-molecule microarray, 635/667 nm fluorescence, primary screen (AID 1121).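 Note: score merges feature fluorescence read at 667 nm with its signal to noise.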 As to conditions: higher = more signal.
In experiment [4] the target is Carbonic anhydrase 2 (Homo sapiens) (UniProt P00918). Kind of experiment: compounds binding carbonic anhydrase 2 – biochemical, small-molecule microarray, Alexa647-labelled CAII, profiling panel (AID 1122). As to conditions: CAII-A647 binding fluorescence, higher = more signal.
Experiment [5] in a line: COS7 lysate on small-molecule microarray, probe aHis, 635 nm (AID 1123).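 Note: z-score combines 667nm fluorescence intensity with signal-to-noise per printed compound spot.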 As to conditions: COS7 cell lysate, fluorescence, higher = more signal.
Experiment [6] in a line: probe aLAP1 signal on lysate-treated microarray – cell lysate, small-molecule microarray, COS7 lysate, primary screen (AID 1124).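 Note: lysate comes from COS7 cells expressing LAP1 and is applied at 0.3 µg/mL; score merges spot fluorescence near 667 nm with signal-to-noise over triplicate slides.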 As to conditions: probe aLAP1, fluorescence, higher = more signal.
A further experiment concerns Sam68 (KHDRBS1). Kind of experiment: compounds binding KHDRBS1 protein – biochemical, small-molecule microarray, 635 nm fluorescence, primary screen (AID 1125).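 Note: score merges 667 nm channel intensity with signal to noise over triplicate slides.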 As to conditions: higher = more signal.
Experiment [7] concerns Chordin-like protein 2 (CHRDL2). Kind of experiment: compounds binding chordin-like 2 – biochemical, small-molecule microarray, 635 nm fluorescence, primary screen (AID 1126).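 Note: printed compound slides probed with Chrdl2 protein at 4 µg/mL for 1 h at 4 C; score merges 667 nm emission intensity with signal to noise over three replicate slides.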 As to conditions: fluorescence 635 nm, higher = more signal.
Experiment [8] has as its target Concanavalin-A (Canavalia ensiformis) (UniProt P02866). In words: compounds binding concanavalin A lectin – biochemical, small-molecule microarray, Alexa647 label, 635 nm, artefact control for SMM control protein annotation, primary screen (AID 1127).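 Note: z combines 667 nm emission intensity with signal-to-noise across three replicate slides.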 As to conditions: ConA-A647 binding fluorescence, higher = more signal.
The nature of experiment [9]: compounds binding Alexa647 anti-His antibody – biochemical, small-molecule microarray, 635 nm fluorescence, artefact control for SMM control protein annotation, primary screen (AID 1128).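 Note: score merges feature fluorescence with signal-to-noise for each printed compound spot.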 As to conditions: higher = more signal.
The subject of experiment [10] is Human papillomavirus type 1a E7 protein (residues 1-88). Kind of experiment: HPV1a E7 small-molecule binders, primary screen, biochemical, small-molecule microarray, residues 1-88, 635 nm (AID 1129). As to conditions: small-molecule microarray binding, fluorescence 635 nm; higher = more signal.
The target of experiment [11] is Focal adhesion kinase 1 (Homo sapiens) (UniProt Q05397). Kind of experiment: PTK2 protein binding on printed compound slides – biochemical, small-molecule microarray, 635/667 nm fluorescence, BSA, DTT, primary screen (AID 1130).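 Note: composite of spot emission at 667 nm and signal to noise over triplicate slides.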 As to conditions: 635 nm fluorescence, higher = more signal.
Chain of Focal adhesion kinase 1 (Homo sapiens) (Q05397 whole entry, looked up): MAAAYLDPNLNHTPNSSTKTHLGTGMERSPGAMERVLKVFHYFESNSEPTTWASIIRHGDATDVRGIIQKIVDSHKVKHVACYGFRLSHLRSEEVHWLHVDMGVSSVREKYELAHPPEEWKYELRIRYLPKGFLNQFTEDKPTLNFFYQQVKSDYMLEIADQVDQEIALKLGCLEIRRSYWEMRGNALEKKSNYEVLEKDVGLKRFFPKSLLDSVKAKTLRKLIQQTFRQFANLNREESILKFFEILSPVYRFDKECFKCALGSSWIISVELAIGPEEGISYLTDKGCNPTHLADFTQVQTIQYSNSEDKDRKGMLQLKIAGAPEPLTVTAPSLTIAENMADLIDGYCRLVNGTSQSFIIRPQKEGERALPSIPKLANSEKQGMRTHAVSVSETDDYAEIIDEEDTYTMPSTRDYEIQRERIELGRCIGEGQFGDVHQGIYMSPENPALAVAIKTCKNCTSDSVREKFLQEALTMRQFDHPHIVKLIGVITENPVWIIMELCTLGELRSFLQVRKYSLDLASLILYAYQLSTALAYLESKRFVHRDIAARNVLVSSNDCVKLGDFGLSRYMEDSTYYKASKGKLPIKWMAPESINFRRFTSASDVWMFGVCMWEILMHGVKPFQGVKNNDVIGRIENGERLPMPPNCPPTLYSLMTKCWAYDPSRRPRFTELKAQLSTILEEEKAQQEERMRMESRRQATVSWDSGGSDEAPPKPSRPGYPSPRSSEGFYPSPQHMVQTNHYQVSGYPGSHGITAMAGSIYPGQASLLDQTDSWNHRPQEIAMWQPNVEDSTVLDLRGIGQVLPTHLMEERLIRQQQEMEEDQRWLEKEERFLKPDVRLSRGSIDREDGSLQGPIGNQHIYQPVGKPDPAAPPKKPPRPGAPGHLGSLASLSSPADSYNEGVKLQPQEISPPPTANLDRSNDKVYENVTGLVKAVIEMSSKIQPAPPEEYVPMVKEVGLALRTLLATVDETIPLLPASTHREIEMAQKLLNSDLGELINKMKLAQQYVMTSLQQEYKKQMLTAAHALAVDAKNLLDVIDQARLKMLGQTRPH
The subject of experiment [12] is Fibrinogen (Alexa647-labelled). In words: Alexa647-fibrinogen binding to printed small molecules – biochemical, small-molecule microarray, 635/667 nm fluorescence, artefact control for SMM control-protein annotation, profiling panel (AID 1131).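 Note: z-score merges 667 nm fluorescence with per-spot signal-to-noise over triplicate slides.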 As to conditions: fibrinogen-A647 binding fluorescence, higher = more signal.
The target in experiment [13] is Follistatin (Homo sapiens) (UniProt P19883). In words: FST protein binding to printed compounds – biochemical, small-molecule microarray, 635/667 nm fluorescence, primary screen (AID 1132). As to conditions: 635 nm fluorescence, higher = more signal.
Chain of Follistatin (Homo sapiens) (P19883 whole entry, looked up): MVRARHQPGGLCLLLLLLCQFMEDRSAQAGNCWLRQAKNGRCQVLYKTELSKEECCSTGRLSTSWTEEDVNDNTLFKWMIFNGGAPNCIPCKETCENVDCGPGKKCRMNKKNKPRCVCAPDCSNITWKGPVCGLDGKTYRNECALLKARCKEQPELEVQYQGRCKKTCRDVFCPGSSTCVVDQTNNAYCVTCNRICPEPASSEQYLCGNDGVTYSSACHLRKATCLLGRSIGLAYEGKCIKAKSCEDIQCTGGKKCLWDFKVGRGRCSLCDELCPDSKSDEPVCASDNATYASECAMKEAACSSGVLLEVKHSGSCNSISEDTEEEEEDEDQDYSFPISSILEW
Experiment [14] concerns the target Fibroblast growth factor 2 (Homo sapiens) (UniProt P09038). Kind of experiment: basic fibroblast growth factor binding to printed compounds – biochemical, small-molecule microarray, 635/667 nm fluorescence, primary screen (AID 1133). As to conditions: FGF2, fluorescence 635/667, higher = more signal.
The nature of experiment [15]: JC-1 mitochondrial potential readout, lung cancer cells – cell-based, A549, JC-1 fluorescence, basal, 24 h, 100 nL, profiling panel (AID 1138).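 Note: A549 lung adenocarcinoma cells under basal conditions with no added stimulus; test concentration not given here.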 As to conditions: higher = more signal.
The next experiment has as its system Lefty1. In words: Lefty1 protein binding to printed compounds – biochemical, small-molecule microarray, 635/667 nm fluorescence, primary screen (AID 1139). As to conditions: fluorescence 635/667, higher = more signal.
Experiment [16] deals with wheat germ agglutinin (Triticum aestivum), Alexa647-labelled. Kind of experiment: Alexa647-WGA lectin binding to printed small molecules – biochemical, small-molecule microarray, 635/667 nm fluorescence, artefact control for SMM control-protein annotation, profiling panel (AID 1140).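 Note: score merges 667 nm feature emission with signal to noise over triplicate slides.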 As to conditions: WGA-A647 binding, 635 nm fluorescence, higher = more signal.
The target in experiment [17] is Luciferin 4-monooxygenase (Photinus pyralis) (UniProt P08659). In words: inhibition of purified Photinus pyralis luciferase – biochemical, luminescence, purified enzyme, 2006 set, primary screen (AID 1141).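 Note: cell-free assay with purified firefly luciferase at 100 ng per well in PBS; test concentration not given here.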 As to conditions: purified firefly luciferase, SteadyGlo luminescence, 30 min; higher = more signal, called active from +8 up or from −8 down.
Chain of Luciferin 4-monooxygenase (Photinus pyralis) (P08659 whole entry, looked up): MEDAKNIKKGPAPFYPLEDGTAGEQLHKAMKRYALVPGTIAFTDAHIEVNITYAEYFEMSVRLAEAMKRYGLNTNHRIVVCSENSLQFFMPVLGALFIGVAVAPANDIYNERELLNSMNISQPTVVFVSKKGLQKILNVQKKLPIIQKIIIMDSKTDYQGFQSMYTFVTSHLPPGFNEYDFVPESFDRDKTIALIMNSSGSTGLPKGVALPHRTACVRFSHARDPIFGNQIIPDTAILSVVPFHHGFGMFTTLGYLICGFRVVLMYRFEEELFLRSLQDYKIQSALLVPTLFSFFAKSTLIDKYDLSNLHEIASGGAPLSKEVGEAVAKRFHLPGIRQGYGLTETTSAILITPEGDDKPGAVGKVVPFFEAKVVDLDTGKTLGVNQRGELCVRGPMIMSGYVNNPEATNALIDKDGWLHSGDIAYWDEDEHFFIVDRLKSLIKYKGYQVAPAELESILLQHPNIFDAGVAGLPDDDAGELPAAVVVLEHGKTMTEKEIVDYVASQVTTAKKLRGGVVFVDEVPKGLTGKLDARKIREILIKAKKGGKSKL

The structures appear in SMILES notation. Calls of active or inactive are those of the source.

Chain of Albumin (Bos taurus) (P02769 whole entry, looked up): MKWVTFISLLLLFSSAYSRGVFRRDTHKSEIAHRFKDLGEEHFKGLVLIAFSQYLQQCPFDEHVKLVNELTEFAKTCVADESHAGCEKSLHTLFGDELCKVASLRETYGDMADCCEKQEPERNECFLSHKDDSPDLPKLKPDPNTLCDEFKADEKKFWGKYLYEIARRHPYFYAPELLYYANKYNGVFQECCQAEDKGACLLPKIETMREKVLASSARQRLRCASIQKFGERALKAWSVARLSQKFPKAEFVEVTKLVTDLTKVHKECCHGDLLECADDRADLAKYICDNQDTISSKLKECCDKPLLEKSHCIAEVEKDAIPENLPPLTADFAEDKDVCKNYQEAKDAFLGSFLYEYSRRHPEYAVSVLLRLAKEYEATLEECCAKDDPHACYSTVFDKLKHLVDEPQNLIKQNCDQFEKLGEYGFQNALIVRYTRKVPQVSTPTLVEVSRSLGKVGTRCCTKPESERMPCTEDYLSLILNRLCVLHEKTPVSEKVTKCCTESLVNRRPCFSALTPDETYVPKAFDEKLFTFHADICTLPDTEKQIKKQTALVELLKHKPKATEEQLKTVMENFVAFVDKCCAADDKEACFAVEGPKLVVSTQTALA
Chain of Fibroblast growth factor 2 (Homo sapiens) (P09038 whole entry, looked up): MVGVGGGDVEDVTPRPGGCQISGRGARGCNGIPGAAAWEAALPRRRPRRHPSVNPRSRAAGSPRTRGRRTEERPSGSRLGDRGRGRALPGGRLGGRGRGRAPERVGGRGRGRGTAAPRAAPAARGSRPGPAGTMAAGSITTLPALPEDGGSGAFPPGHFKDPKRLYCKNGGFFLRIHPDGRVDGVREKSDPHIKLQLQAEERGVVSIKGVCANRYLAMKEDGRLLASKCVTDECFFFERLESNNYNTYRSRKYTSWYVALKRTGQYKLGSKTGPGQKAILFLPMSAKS
Chain of Concanavalin-A (Canavalia ensiformis) (P02866 whole entry, looked up): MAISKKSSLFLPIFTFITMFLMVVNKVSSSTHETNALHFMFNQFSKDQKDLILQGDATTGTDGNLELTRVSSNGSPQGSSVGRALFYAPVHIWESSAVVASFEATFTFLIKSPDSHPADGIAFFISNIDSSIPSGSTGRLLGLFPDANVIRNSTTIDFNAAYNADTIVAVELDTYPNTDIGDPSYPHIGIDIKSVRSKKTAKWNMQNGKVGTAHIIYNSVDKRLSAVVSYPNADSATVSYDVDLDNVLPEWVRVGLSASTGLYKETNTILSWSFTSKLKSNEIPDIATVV

In the case of `CCCCC(=C=CC[C@@H](O)c1ccccc1OCCO)C[C@@H](O)COCc1ccccc1`, the composite z-score with Albumin (Bos taurus) was 0.338; in [2], -0.281; in [3], -0.148; in experiment [4] it was 0.47; in [5], 1.95; in experiment [6], 0.207. Moreover, the composite z-score in the experiment on Sam68 (KHDRBS1) was 0.471; in [7], -0.893; in [8], -0.525; in experiment [9], 0.0168; in experiment [10] it was -0.399; in experiment [11] it was 0.577. Moreover, the composite z-score in experiment [12] was 0.479; in experiment [13], 0.271; in experiment [14], 0.668; with Lefty1, 0.0842; in [16] it was 0.0771. Also, the composite Z-score in experiment [1] was -0.0202 (inactive). For the same molecule, the z-score in experiment [15] is 0.995; in experiment [17] it was -2.59 (inactive).

For the molecule `CC(C)C(CO)N1C(=O)[C@@H]2C3C(=O)OCCC/C=C\[C@H]3OC23C=CCN(C(C)(C)C)C(=O)[C@@H]13` (stereo not given in full), the composite z-score in the experiment with Albumin (Bos taurus) was -0.632; in experiment [2], -0.304; in [3] it was -0.156; in [4], 0.815; in experiment [5], -0.12; in experiment [6], -0.281. Further, the composite z-score was -0.142 with Sam68 (KHDRBS1); -0.438 in [7]; -1.47 in experiment [8]; -0.539 in experiment [9]; -0.768 in [10]; -0.147 in experiment [11]. For the same molecule, the composite z-score in [12] was -2.19; in experiment [13], -0.895; in [14] it was -0.363; with Lefty1, -0.404; in experiment [16], -1.04. In experiment [1], the composite Z-score was -0.115 (inactive). For the same molecule, the results for the z-score in experiment [15] and in [17] were -0.0938 and -0.197 (inactive), respectively.

On to `CCOC(=O)c1ccc(NC(=O)O[C@H]2[C@H](OC(=O)Nc3ccc4c(c3)OCO4)[C@@H](OC(=O)Nc3ccc4c(c3)OCO4)[C@@H](OC)O[C@@H]2CO)cc1`, for which the composite z-score was 0.862 with Albumin (Bos taurus); 0.291 in [2]; -0.0226 in experiment [3]; 0.516 in [4]; 2.56 in experiment [5]; 0.535 in experiment [6]. In addition, the composite z-score turned out to be 1.31 with Sam68 (KHDRBS1); 0.0612 in experiment [7]; 1.14 in experiment [8]; 2.28 in experiment [9]; 1.22 in [10]; 0.891 in experiment [11]. Moreover, the composite z-score in experiment [12] worked out at 0.992; in experiment [13], 1.26; in experiment [14] it was 1.12; in the experiment with Lefty1, 0.793; in experiment [16], 1.16. In addition, the composite Z-score in experiment [1] is 0.805 (inactive). Besides, the z-score in experiment [15] is -1.05; in experiment [17], -7.83 (inactive).

In the case of `CC(=O)c1ccc(C(O)C2C=CC3C(=O)N(c4ccccc4)C(=O)C3N2Nc2ccc(C#N)cc2)cc1` (stereo not given), the composite z-score in the experiment with Albumin (Bos taurus) is 0.962; in experiment [2], 0.119; in experiment [3], -0.0023; in [4] it was 0.759; in experiment [5], 2.46; in experiment [6] it was -0.1. For the same molecule, the composite z-score in the experiment with Sam68 (KHDRBS1) is 1.1; in experiment [7] it was -0.624; in [8], 1.13; in experiment [9], 0.631; in experiment [10] it was 1.01; in [11] it was 1.27. Also, the composite z-score is 0.72 in [12]; -0.111 in experiment [13]; 0.196 in experiment [14]; -0.253 in the experiment with Lefty1; 0.714 in experiment [16]. The composite Z-score in experiment [1] was 0.824 (inactive). Moreover, the values for the z-score in [15] and in experiment [17] were 0.0866 and -0.0334 (inactive), respectively.

Consider `O[C@@H](Cc1ccccc1)[C@@H](/C=C/C1CC1)N(CC#Cc1ccccc1)Cc1cccc(Cl)c1`, for which the composite z-score is -0.22 with Albumin (Bos taurus); -0.376 in [2]; -0.117 in [3]; -0.245 in experiment [4]; -0.359 in experiment [5]; 0.0449 in experiment [6]. Moreover, the composite z-score in the experiment with Sam68 (KHDRBS1) is -0.117; in [7], -1.21; in experiment [8], -0.403; in experiment [9] it was -0.156; in experiment [10] it was -0.429; in experiment [11], -0.0816. Besides, the composite z-score in [12] is -0.6; in experiment [13] it was -1.19; in [14], -1.43; with Lefty1 it was -0.954; in experiment [16], 0.197. The composite Z-score in experiment [1] is 0.889 (inactive). Further, the z-score in experiment [15] is 0.513; in experiment [17] it was 0.466 (inactive).

As to `CN(C)c1ccc(C(O)C2C=CC3C(=O)N(c4ccccc4)C(=O)C3N2Nc2ccc([N+](=O)[O-])cc2)cc1` (stereo not given), the composite z-score with Albumin (Bos taurus) is 0.653; in [2], 0.307; in experiment [3], -0.133; in experiment [4], 0.27; in [5], 2.1; in experiment [6], 0.15. The composite z-score with Sam68 (KHDRBS1) was 1.29; in [7], -0.437; in experiment [8], 1.05; in experiment [9] it was 1.35; in experiment [10] it was 1.19; in [11], -0.165. The composite z-score is 0.979 in experiment [12]; 1.01 in [13]; -0.181 in experiment [14]; 0.149 with Lefty1; 0.623 in [16]. The composite Z-score in experiment [1] was 0.103 (inactive). Also, the z-score in [15] is -0.621; in [17], -0.421 (inactive).

For the molecule `C=C(COC)C(=O)CC[C@@H](OC(=O)c1cccnc1)c1ccc(OCCO)cc1`, the composite z-score with Albumin (Bos taurus) was -0.283; in experiment [2], 0.176; in experiment [3], 0.0362; in [4], 0.751; in experiment [5], 1; in [6], 0.211. Also, the composite z-score is 0.629 in the experiment with Sam68 (KHDRBS1); 1.12 in experiment [7]; 0.388 in experiment [8]; 0.282 in experiment [9]; 0.659 in [10]; -0.157 in experiment [11]. In addition, the composite z-score amounted to 0.108 in experiment [12]; 1.4 in [13]; 1.78 in experiment [14]; 1.21 in the experiment on Lefty1; 0.237 in experiment [16]. Moreover, the composite Z-score in [1] is 0.517 (inactive). Moreover, the z-score is 0.822 in experiment [15] and -3.79 (inactive) in [17].

For `C[N+](C)(C)CCCCCCNC(=O)[C@H]1C[C@H]2C(=O)N[C@@H](Cc3ccccc3)C(=O)N2[C@H]1c1ccc(O)cc1`, the composite z-score with Albumin (Bos taurus) is -0.459; in experiment [2] it was -0.0471; in experiment [3], -0.137; in [4], 0.4; in [5], 1.05; in experiment [6] it was 0.0686. Also, the composite z-score in the experiment with Sam68 (KHDRBS1) is 0.479; in experiment [7] it was 1.37; in [8], 0.547; in experiment [9], 1.32; in [10], 0.0251; in experiment [11], -0.208. Also, the composite z-score in experiment [12] was -0.222; in experiment [13], 1.34; in experiment [14] it was 0.916; in the experiment on Lefty1 it was 1.34; in experiment [16], 0.112. Further, in experiment [1], the composite Z-score was -0.505 (inactive). In addition, the z-score is 0.0402 in experiment [15] and -0.555 (inactive) in [17].
